Data: PubChem BioAssay (EPA / NIEHS)
Results filed as inconclusive are left out. Active and inactive are the calls of the source. The calls were made as follows, unless noted: active = hit-call score of the fitted dose curve at least 0.9, where 1 is the maximum; inconclusive = response in the unintended direction; inactive = score below 0.9.

Key:
[1] = target: human CYP19A1, CYP19A1 (gene 1588) (UniProt P11511); assay: NVS_ADME_hCYP19A1: NovaScreen (NVS) CYP450-related Enzyme Activity (ADME) Assay for human CYP19A1 (AID 2283098);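 as to AC50: potency for inhibitors seen as loss of fluorescent enzyme signal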
Procedure, shortened: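 Fluorescence intensity read-out; activity taken as signal loss relative to acetonitrile vehicle. Extracted enzyme, specific substrate, no cells, 0.5 h exposure. Duplicate single-point screen at 10 uM, then concentration–response follow-up for actives.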

[2] = target: human CYP2B6, CYP2B6 (gene 1555) (UniProt P20813); assay: NVS_ADME_hCYP2B6: NovaScreen (NVS) CYP450-related Enzyme Activity (ADME) Assay for human CYP2B6 (AID 2283101)
Procedure, shortened: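 Recombinant human CYP2B6 with fluorogenic substrate, read by fluorescence intensity 1 h after dosing. Primary screen in duplicate at 10 uM, actives followed in concentration series; signal loss relative to acetonitrile control.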

[3] = target: Cytochrome P450 2C18 (Homo sapiens) (UniProt P33260); assay: NVS_ADME_hCYP2C18: NovaScreen (NVS) CYP450-related Enzyme Activity (ADME) Assay for human CYP2C18 (AID 2283103; active = hit-call score of the fitted dose curve at least 0.9, where 1 is the maximum; inactive = score below 0.9)
Procedure, shortened: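 Enzyme activity measured by fluorescence 0.5 h after compound addition, using recombinant CYP2C18 and a specific substrate. Actives from duplicate 10 uM screening were retested in concentration series (top 20 uM); acetonitrile served as negative baseline.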

[4] = target: rat CYP2C11, Cyp2c11 (gene 29277) (UniProt P08683); assay: NVS_ADME_rCYP2C11: NovaScreen (NVS) CYP450-related Enzyme Activity (ADME) Assay for rat CYP2C11 (AID 2283118)
Procedure, shortened: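 Screened first at 10 uM in duplicate, hits followed by concentration-response. Recombinant rat enzyme activity monitored by fluorescence 0.33 h post-dosing, normalised to acetonitrile negative control.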

[5] = target: rat CYP2C13, Cyp2c13 (gene 171521) (UniProt P20814); assay: NVS_ADME_rCYP2C13: NovaScreen (NVS) CYP450-related Enzyme Activity (ADME) Assay for rat CYP2C13 (AID 2283121)
Procedure, shortened: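 Inhibition is read as decreased fluorescent product formation, referenced to acetonitrile vehicle. Cell-free recombinant rat Cyp2c13 reaction ran 0.75 hour; compounds first at 10 uM in duplicate, then concentration series for actives.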

[6] = test system: rat CYP3A1, gene 25642; assay: NVS_ADME_rCYP3A1: NovaScreen (NVS) CYP450-related Enzyme Activity (ADME) Assay for rat CYP3A1 (AID 2283126)
Procedure, shortened: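 Compounds went first at 10 uM duplicate, then to series with 20 uM maximum. Fluorescence from substrate turnover by the recombinant enzyme was measured 0.5 h post-dosing, inhibition scored against acetonitrile vehicle.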

[7] = target: human CYP2C9, CYP2C9 (gene 1559) (UniProt P11712); assay: NVS_ADME_hCYP2C9: NovaScreen (NVS) CYP450-related Enzyme Activity (ADME) Assay for human CYP2C9 (AID 2283108)
Procedure, shortened: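 Recombinant human CYP2C9 expressed in SF9 cells, fluorogenic substrate, fluorescence read 0.75 h after dosing. Chemicals first run in duplicate at 10 uM, with actives followed in concentration series; loss of signal versus acetonitrile baseline.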

[8] = target: Cytochrome P450 3A4 (Homo sapiens) (UniProt P08684); assay: NVS_ADME_hCYP3A4: NovaScreen (NVS) CYP450-related Enzyme Activity (ADME) Assay for human CYP3A4 (AID 2283110)
Procedure, shortened: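 Recombinant CYP3A4 from insect cells, fluorescence enzyme read-out, 0.33 h after chemical addition. Acetonitrile = negative control/baseline. Primary HTS: 10 uM in duplicate; actives re-tested in concentration series.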

[9] = target: human CYP4F12, CYP4F12 (gene 66002) (UniProt Q9HCS2); assay: NVS_ADME_hCYP4F12: NovaScreen (NVS) CYP450-related Enzyme Activity (ADME) Assay for human CYP4F12 (AID 2283111)
Procedure, shortened: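 Recombinant enzyme with a fluorescent substrate, signal read at 0.5 h post-dose; activity loss analysed relative to acetonitrile. Compounds first run in duplicate at 10 uM, with follow-up concentration-response testing of actives.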

[10] = target: rat CYP2A1, Cyp2a1 (gene 24894) (UniProt P11711); assay: NVS_ADME_rCYP2A1: NovaScreen (NVS) CYP450-related Enzyme Activity (ADME) Assay for rat CYP2A1 (AID 2283114; active = hit-call score of the fitted dose curve at least 0.9, where 1 is the maximum; inactive = score below 0.9)
Procedure, shortened: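 Cell-free fluorescence enzyme-activity read on recombinant rat CYP2A1, taken 0.75 h post-dosing. Compounds were screened in duplicate at 10 uM, then hits tested in concentration series (max 20 uM); inhibition scored relative to acetonitrile baseline.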

[11] = target: rat CYP1A2, Cyp1a2 (gene 24297) (UniProt P04799); assay: NVS_ADME_rCYP1A2: NovaScreen (NVS) CYP450-related Enzyme Activity (ADME) Assay for rat CYP1A2 (AID 2283115)
Procedure, shortened: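 Primary testing ran in duplicate at 10 uM, with actives re-tested across concentration series. Fluorescence intensity from substrate turnover by recombinant protein, measured 1 hour post-dosing, with signal loss scored against acetonitrile vehicle.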

[12] = target: rat CYP2A2, Cyp2a2 (gene 24895) (UniProt P15149); assay: NVS_ADME_rCYP2A2: NovaScreen (NVS) CYP450-related Enzyme Activity (ADME) Assay for rat CYP2A2 (AID 2283116)
Procedure, shortened: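 Compounds first tested in duplicate at 10 uM, then in singleton concentration series up to 20 uM when over threshold. Activity of the recombinant enzyme read by fluorescence at 0.2 h, normalised to acetonitrile vehicle.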

[13] = target: Caspase-1 (Homo sapiens) (UniProt P29466); assay: NVS_ENZ_hCASP1: NovaScreen (NVS) Enzymatic Assay for human Caspase 1 (CASP1) (AID 2283132)
Procedure, shortened: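 Compounds were first tested in duplicate at 25 uM, with follow-up concentration series up to 50 uM. The bacterially expressed enzyme was read by fluorescence at 1 h post-dosing. Signal loss versus DMSO baseline indicates reduced enzyme activity.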

[14] = target: human Caspase 10 (CASP10), CASP10 (gene 843) (UniProt Q92851); assay: NVS_ENZ_hCASP10: NovaScreen (NVS) Enzymatic Assay for human Caspase 10 (CASP10) (AID 2283133)
Procedure, shortened: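 Fluorescence-intensity enzyme read-out of E. coli-expressed CASP10 activity, 1 h after compound. Single-point duplicates at 25 uM preceded concentration-response testing (top 50 uM) of hits; inhibition expressed as signal loss versus DMSO.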

human CYP19A1, CYP19A1 (gene 1588), sequence (P11511 whole entry, looked up): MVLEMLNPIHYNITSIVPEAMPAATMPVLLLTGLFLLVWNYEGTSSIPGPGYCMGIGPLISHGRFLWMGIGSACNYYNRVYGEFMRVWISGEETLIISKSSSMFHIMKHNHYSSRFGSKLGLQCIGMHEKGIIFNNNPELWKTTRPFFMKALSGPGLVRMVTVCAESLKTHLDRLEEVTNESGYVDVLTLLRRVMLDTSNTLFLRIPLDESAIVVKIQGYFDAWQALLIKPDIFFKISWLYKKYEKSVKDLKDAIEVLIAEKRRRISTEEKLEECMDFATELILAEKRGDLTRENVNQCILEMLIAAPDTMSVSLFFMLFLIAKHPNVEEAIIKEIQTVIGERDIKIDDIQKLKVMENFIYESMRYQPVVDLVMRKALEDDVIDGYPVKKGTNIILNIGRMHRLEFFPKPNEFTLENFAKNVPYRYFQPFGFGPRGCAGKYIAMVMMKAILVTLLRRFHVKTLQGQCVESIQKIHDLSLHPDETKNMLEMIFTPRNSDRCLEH
human CYP2C9, CYP2C9 (gene 1559), sequence (P11712 whole entry, looked up): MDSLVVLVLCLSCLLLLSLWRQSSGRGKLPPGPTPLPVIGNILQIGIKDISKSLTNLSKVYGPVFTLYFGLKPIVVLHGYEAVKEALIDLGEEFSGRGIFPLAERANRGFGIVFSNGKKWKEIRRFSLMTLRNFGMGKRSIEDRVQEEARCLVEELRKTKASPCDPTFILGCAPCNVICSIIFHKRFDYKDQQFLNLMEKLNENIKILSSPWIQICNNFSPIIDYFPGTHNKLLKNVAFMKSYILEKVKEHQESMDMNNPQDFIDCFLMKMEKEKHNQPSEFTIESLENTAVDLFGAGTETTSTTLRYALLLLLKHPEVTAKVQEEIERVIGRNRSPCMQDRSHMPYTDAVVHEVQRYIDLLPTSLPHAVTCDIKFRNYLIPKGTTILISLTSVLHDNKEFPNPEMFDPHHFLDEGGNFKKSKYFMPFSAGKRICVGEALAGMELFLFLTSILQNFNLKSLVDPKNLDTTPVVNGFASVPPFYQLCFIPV
rat CYP1A2, Cyp1a2 (gene 24297), sequence (P04799 whole entry, looked up): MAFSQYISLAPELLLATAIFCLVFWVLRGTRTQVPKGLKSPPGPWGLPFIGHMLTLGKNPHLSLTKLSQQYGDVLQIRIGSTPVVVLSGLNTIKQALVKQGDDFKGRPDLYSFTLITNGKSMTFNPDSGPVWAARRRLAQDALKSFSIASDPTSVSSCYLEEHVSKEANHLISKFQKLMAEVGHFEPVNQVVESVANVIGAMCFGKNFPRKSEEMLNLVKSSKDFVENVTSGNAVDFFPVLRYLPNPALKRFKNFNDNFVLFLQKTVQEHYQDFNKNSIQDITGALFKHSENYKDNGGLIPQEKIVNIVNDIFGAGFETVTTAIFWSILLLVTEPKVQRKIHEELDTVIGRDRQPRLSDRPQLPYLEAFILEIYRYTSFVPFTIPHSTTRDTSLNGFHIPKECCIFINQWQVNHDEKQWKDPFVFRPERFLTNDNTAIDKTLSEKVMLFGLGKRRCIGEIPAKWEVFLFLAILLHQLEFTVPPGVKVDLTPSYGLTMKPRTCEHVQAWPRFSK
Cytochrome P450 3A4 (Homo sapiens), sequence (P08684 whole entry, looked up): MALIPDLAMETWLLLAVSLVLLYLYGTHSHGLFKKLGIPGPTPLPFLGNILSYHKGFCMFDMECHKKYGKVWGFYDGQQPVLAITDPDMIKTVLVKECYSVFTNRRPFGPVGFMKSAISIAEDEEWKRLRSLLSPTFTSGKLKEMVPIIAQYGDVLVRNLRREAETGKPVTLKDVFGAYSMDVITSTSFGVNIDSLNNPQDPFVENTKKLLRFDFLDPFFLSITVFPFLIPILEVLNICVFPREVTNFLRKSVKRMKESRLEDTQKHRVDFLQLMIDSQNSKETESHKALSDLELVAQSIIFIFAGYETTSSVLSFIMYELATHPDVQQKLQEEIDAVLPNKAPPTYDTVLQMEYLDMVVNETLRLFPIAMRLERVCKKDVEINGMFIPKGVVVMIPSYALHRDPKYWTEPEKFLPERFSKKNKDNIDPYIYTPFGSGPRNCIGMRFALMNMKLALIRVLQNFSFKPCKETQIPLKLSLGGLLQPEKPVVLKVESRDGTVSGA
human CYP4F12, CYP4F12 (gene 66002), sequence (Q9HCS2 whole entry, looked up): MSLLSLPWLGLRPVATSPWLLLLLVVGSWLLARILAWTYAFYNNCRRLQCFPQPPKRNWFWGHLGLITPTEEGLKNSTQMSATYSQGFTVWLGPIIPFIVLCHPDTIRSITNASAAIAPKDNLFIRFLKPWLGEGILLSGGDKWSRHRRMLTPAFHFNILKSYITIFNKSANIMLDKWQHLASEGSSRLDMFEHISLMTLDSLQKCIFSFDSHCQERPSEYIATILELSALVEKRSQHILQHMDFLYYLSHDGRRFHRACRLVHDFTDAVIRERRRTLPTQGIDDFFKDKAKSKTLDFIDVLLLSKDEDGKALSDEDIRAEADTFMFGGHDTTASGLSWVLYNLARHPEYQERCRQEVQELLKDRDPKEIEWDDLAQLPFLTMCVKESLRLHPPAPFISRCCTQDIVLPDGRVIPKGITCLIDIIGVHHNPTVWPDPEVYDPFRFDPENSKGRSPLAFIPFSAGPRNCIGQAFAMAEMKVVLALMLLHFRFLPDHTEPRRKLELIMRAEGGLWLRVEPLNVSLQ
rat CYP2A2, Cyp2a2 (gene 24895), sequence (P15149 whole entry, looked up): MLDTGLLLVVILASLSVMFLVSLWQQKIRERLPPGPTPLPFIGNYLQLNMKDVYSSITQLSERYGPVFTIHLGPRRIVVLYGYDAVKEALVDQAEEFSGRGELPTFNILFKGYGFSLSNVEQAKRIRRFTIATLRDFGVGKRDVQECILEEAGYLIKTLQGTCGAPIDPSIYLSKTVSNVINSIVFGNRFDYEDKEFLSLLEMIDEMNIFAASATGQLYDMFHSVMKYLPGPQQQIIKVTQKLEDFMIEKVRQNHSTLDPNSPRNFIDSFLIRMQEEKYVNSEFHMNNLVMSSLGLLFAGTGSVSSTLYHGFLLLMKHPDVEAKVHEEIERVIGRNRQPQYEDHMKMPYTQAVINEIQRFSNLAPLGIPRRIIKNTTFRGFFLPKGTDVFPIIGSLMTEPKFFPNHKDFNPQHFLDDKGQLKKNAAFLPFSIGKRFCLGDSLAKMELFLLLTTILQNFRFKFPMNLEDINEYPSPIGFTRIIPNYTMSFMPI
Caspase-1 (Homo sapiens), sequence (P29466 whole entry, looked up): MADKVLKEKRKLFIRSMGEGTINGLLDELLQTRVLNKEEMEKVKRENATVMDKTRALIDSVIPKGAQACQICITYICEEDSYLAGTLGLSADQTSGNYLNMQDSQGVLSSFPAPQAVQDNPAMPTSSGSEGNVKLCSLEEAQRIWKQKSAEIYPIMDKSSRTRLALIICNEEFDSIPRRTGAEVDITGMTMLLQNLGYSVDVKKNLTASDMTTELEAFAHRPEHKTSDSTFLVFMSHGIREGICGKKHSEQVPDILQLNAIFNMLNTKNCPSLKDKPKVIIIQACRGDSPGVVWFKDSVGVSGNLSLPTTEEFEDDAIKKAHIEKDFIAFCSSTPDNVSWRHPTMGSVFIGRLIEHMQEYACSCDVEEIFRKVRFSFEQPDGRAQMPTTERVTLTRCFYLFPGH
Cytochrome P450 2C18 (Homo sapiens), sequence (P33260 whole entry, looked up): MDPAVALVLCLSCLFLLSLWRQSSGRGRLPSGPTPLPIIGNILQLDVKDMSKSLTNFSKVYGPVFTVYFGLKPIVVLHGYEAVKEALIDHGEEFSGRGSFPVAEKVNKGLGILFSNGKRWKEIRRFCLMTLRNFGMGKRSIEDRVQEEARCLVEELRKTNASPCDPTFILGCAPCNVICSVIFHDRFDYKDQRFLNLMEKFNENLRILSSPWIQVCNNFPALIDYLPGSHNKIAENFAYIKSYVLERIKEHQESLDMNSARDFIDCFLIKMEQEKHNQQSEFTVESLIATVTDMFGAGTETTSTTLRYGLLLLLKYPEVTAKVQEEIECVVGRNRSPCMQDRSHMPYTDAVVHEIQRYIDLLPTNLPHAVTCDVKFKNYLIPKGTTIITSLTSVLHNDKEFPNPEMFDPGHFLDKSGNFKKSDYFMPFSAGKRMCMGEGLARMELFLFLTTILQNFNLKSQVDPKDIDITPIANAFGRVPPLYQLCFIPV
rat CYP2C11, Cyp2c11 (gene 29277), sequence (P08683 whole entry, looked up): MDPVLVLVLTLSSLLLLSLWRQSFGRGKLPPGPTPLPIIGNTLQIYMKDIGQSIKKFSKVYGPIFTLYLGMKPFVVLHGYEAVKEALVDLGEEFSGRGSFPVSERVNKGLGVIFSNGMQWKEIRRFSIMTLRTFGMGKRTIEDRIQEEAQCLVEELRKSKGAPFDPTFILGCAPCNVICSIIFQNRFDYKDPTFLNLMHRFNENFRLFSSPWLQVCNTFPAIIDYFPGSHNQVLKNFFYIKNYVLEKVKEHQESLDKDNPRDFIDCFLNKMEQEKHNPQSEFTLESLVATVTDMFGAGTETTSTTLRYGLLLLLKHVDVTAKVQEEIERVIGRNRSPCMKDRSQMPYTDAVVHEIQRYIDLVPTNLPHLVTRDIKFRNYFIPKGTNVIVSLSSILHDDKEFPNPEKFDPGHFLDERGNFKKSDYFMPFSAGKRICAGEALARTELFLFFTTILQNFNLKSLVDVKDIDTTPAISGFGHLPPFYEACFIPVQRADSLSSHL
rat CYP2A1, Cyp2a1 (gene 24894), sequence (P11711 whole entry, looked up): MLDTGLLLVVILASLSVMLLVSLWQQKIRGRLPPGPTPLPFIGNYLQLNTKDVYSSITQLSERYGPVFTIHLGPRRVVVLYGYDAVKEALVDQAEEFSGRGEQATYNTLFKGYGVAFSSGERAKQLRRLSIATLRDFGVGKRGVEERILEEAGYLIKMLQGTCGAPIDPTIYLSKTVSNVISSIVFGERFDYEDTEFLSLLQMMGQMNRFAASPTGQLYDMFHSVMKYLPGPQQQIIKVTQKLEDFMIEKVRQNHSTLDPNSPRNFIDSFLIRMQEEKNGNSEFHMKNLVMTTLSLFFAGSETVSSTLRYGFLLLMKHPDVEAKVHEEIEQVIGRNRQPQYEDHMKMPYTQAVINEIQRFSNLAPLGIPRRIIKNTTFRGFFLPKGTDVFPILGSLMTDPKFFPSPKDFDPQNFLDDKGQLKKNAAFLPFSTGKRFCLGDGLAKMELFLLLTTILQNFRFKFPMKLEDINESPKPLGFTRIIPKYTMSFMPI

Q: Which outcome [1] does the source give for `O=c1nc(O)n(Cl)c(=O)n1Cl` here?
A: inactive

Q: With `O=C1c2ccccc2C(=O)C1C(=O)C(c1ccccc1)c1ccc(Cl)cc1` (configuration not stated) as the compound, how does the AC50 [1] read?
A: 5080 nM (active)

Q: For `CC(C)(C)c1ccccc1O`, which outcome [2] is on record?
A: inactive

Q: `CC1(C)[C@H](C(=O)O[C@H](C#N)c2cccc(Oc3ccccc3)c2)[C@@H]1/C=C(\Cl)C(F)(F)F` was tested. Which AC50 [3] did it give?
A: 951 nM (active)

Q: And the outcome [4]?
A: inactive

Q: What about the outcome [5] of the same compound?
A: inactive

Q: What about the outcome [6] of the same compound?
A: inactive

Q: `Cc1cc(C(C)(C)c2ccc(O)c(C)c2)ccc1O` was tested. Which AC50 [7] did it give?
A: 942 nM (active)

Q: What about the outcome [8] of the same compound?
A: inactive

Q: Which AC50 [7] does the source give for `Oc1ccc(Cc2ccc(O)cc2)cc1` here?
A: 321 nM (active)

Q: How did the AC50 [9] turn out when `Oc1cc(Cl)c(Cl)cc1Cl` was run?
A: 605 nM (active)

Q: What does the source list for `COC(=O)Nc1cccc(OC(=O)Nc2cccc(C)c2)c1`?
A: AC50 [10]: 3460 nM (active); AC50 [6]: 11400 nM (active)

Q: Which outcome [11] does the source give for `CC(C)(c1ccccc1)c1cc(-n2nc3ccccc3n2)c(O)c(C(C)(C)c2ccccc2)c1` here?
A: inactive

Q: `O=C(O)COc1ccc(Cl)cc1` was tested. Which outcome [12] did it give?
A: inactive

Q: How did the AC50 [13] turn out when `CC(C)O.CC(C)O.OCCN(CCO)CCO.OCCN(CCO)CCO.[Ti]` was run?
A: 1370 nM (active)

Q: What about the AC50 [14] of the same compound?
A: 8590 nM (active)
